Source: the supplement of paper PMC4466140

These binders were tested against AgAbp1 (assay: SPOT peptide array binding signal intensity (averaged, normalized) (arbitrary units (background-subtracted, floor 0; scale differs between SH3 domains)); higher = stronger binding of the SH3 domain to the peptide).
How it was run: (§1)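 Detection of bound protein relied on anti-GST antibody, an HRP anti-mouse secondary and luminol, with imaging and quantification in Genespotter. The bound protein was GST-fused SH3 domains from four yeast species, incubated at 10 μg/ml overnight at 4°C in TBS-based blocking buffer on cellulose membranes carrying synthetic 15-mer peptides with cysteines replaced by serines. Binding signal is normalized, background-subtracted spot intensity averaged over replicates, in arbitrary units that differ between domains.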

Row | Binder | SPOT peptide array binding signal intensity
1 | RSLRKRPTSPSISGS | 197

The binders below were run against AgBbc1 in the same assay as above.
How it was run: as §1

Row | Binder | SPOT peptide array binding signal intensity
2 | RSLRKRPTSPSISGS | 232

Each binder was assayed against AgBem1-D1 in the same assay as above.
How it was run: as §1

Row | Binder | SPOT peptide array binding signal intensity
3 | RSLRKRPTSPSISGS | 118

These binders were tested against AgBzz1-D1 in the same assay as above.
How it was run: as §1

Row | Binder | SPOT peptide array binding signal intensity
4 | RSLRKRPTSPSISGS | 62.5

These binders were tested against AgBzz1-D2 in the same assay as above.
How it was run: as §1

Row | Binder | SPOT peptide array binding signal intensity
5 | RSLRKRPTSPSISGS | 63

These binders were tested against AgCyk3 in the same assay as above.
How it was run: as §1

Row | Binder | SPOT peptide array binding signal intensity
6 | RSLRKRPTSPSISGS | 23

What follows are binders tested against AgFus1 in the same assay as above.
How it was run: as §1

Row | Binder | SPOT peptide array binding signal intensity
7 | RSLRKRPTSPSISGS | 464

Each binder was assayed against AgHof1 in the same assay as above.
How it was run: as §1

Row | Binder | SPOT peptide array binding signal intensity
8 | RSLRKRPTSPSISGS | 77

These binders were tested against AgHse1 in the same assay as above.
How it was run: as §1

Row | Binder | SPOT peptide array binding signal intensity
9 | RSLRKRPTSPSISGS | 1610

The binders below were run against AgLsb1 in the same assay as above.
How it was run: as §1

Row | Binder | SPOT peptide array binding signal intensity
10 | RSLRKRPTSPSISGS | 7

These binders were tested against AgLsb4 in the same assay as above.
How it was run: as §1

Row | Binder | SPOT peptide array binding signal intensity
11 | RSLRKRPTSPSISGS | 326

Each binder was assayed against AgMyo5 in the same assay as above.
How it was run: as §1

Row | Binder | SPOT peptide array binding signal intensity
12 | RSLRKRPTSPSISGS | 1

The binders below were run against AgNbp2 in the same assay as above.
How it was run: as §1

Row | Binder | SPOT peptide array binding signal intensity
13 | RSLRKRPTSPSISGS | 724

What follows are binders tested against AgRvs167 in the same assay as above.
How it was run: as §1

Row | Binder | SPOT peptide array binding signal intensity
14 | RSLRKRPTSPSISGS | 9.67

The binders below were run against AgSho1 in the same assay as above.
How it was run: as §1

Row | Binder | SPOT peptide array binding signal intensity
15 | RSLRKRPTSPSISGS | 80.5

What follows are binders tested against AgSla1-D1-D2 in the same assay as above.
How it was run: as §1

Row | Binder | SPOT peptide array binding signal intensity
16 | RSLRKRPTSPSISGS | 698

These binders were tested against AgSla1-D3 in the same assay as above.
How it was run: as §1

Row | Binder | SPOT peptide array binding signal intensity
17 | RSLRKRPTSPSISGS | 3.5

These binders were tested against CaAbp1-D1 in the same assay as above.
How it was run: as §1

Row | Binder | SPOT peptide array binding signal intensity
18 | RSLRKRPTSPSISGS | 1720

The binders below were run against CaAbp1-D2 in the same assay as above.
How it was run: as §1

Row | Binder | SPOT peptide array binding signal intensity
19 | RSLRKRPTSPSISGS | 1730

What follows are binders tested against CaBbc1 in the same assay as above.
How it was run: as §1

Row | Binder | SPOT peptide array binding signal intensity
20 | RSLRKRPTSPSISGS | 522

What follows are binders tested against CaBem1-D1 in the same assay as above.
How it was run: as §1

Row | Binder | SPOT peptide array binding signal intensity
21 | RSLRKRPTSPSISGS | 57.5

The binders below were run against CaBzz1-D1 in the same assay as above.
How it was run: as §1

Row | Binder | SPOT peptide array binding signal intensity
22 | RSLRKRPTSPSISGS | 86

What follows are binders tested against CaBzz1-D2 in the same assay as above.
How it was run: as §1

Row | Binder | SPOT peptide array binding signal intensity
23 | RSLRKRPTSPSISGS | 94.5

Each binder was assayed against CaCyk3 in the same assay as above.
How it was run: as §1

Row | Binder | SPOT peptide array binding signal intensity
24 | RSLRKRPTSPSISGS | 201

The binders below were run against CaFus1 in the same assay as above.
How it was run: as §1

Row | Binder | SPOT peptide array binding signal intensity
25 | RSLRKRPTSPSISGS | 985

These binders were tested against CaHof1 in the same assay as above.
How it was run: as §1

Row | Binder | SPOT peptide array binding signal intensity
26 | RSLRKRPTSPSISGS | 0.75

What follows are binders tested against CaHse1 in the same assay as above.
How it was run: as §1

Row | Binder | SPOT peptide array binding signal intensity
27 | RSLRKRPTSPSISGS | 204

What follows are binders tested against CaLsb1 in the same assay as above.
How it was run: as §1

Row | Binder | SPOT peptide array binding signal intensity
28 | RSLRKRPTSPSISGS | ≤ 0

What follows are binders tested against CaLsb4 in the same assay as above.
How it was run: as §1

Row | Binder | SPOT peptide array binding signal intensity
29 | RSLRKRPTSPSISGS | 338

Each binder was assayed against CaMyo5 in the same assay as above.
How it was run: as §1

Row | Binder | SPOT peptide array binding signal intensity
30 | RSLRKRPTSPSISGS | 6

Each binder was assayed against CaNbp2 in the same assay as above.
How it was run: as §1

Row | Binder | SPOT peptide array binding signal intensity
31 | RSLRKRPTSPSISGS | 1160

The binders below were run against CaRvs167 in the same assay as above.
How it was run: as §1

Row | Binder | SPOT peptide array binding signal intensity
32 | RSLRKRPTSPSISGS | 27.5

The binders below were run against CaRvs167-3 in the same assay as above.
How it was run: as §1

Row | Binder | SPOT peptide array binding signal intensity
33 | RSLRKRPTSPSISGS | 210

These binders were tested against CaSho1 in the same assay as above.
How it was run: as §1

Row | Binder | SPOT peptide array binding signal intensity
34 | RSLRKRPTSPSISGS | 972

These binders were tested against CaSla1-D1-D2 in the same assay as above.
How it was run: as §1

Row | Binder | SPOT peptide array binding signal intensity
35 | RSLRKRPTSPSISGS | 226

These binders were tested against CaSla1-D3 in the same assay as above.
How it was run: as §1

Row | Binder | SPOT peptide array binding signal intensity
36 | RSLRKRPTSPSISGS | 1.5

What follows are binders tested against ScAbp1 in the same assay as above.
How it was run: as §1

Row | Binder | SPOT peptide array binding signal intensity
37 | RSLRKRPTSPSISGS | 65

The binders below were run against ScBbc1 in the same assay as above.
How it was run: as §1

Row | Binder | SPOT peptide array binding signal intensity
38 | RSLRKRPTSPSISGS | 94

The binders below were run against ScBem1-D1 in the same assay as above.
How it was run: as §1

Row | Binder | SPOT peptide array binding signal intensity
39 | RSLRKRPTSPSISGS | 50.5

What follows are binders tested against ScBzz1-D1 in the same assay as above.
How it was run: as §1

Row | Binder | SPOT peptide array binding signal intensity
40 | RSLRKRPTSPSISGS | 26.5

The binders below were run against ScBzz1-D2 in the same assay as above.
How it was run: as §1

Row | Binder | SPOT peptide array binding signal intensity
41 | RSLRKRPTSPSISGS | 28

The binders below were run against ScCyk3 in the same assay as above.
How it was run: as §1

Row | Binder | SPOT peptide array binding signal intensity
42 | RSLRKRPTSPSISGS | 294

Each binder was assayed against ScFus1 in the same assay as above.
How it was run: as §1

Row | Binder | SPOT peptide array binding signal intensity
43 | RSLRKRPTSPSISGS | 488

What follows are binders tested against ScHof1 in the same assay as above.
How it was run: as §1

Row | Binder | SPOT peptide array binding signal intensity
44 | RSLRKRPTSPSISGS | 1

The binders below were run against ScHse1 in the same assay as above.
How it was run: as §1

Row | Binder | SPOT peptide array binding signal intensity
45 | RSLRKRPTSPSISGS | 1770

Each binder was assayed against ScLsb1 in the same assay as above.
How it was run: as §1

Row | Binder | SPOT peptide array binding signal intensity
46 | RSLRKRPTSPSISGS | 54

These binders were tested against ScLsb2 in the same assay as above.
How it was run: as §1

Row | Binder | SPOT peptide array binding signal intensity
47 | RSLRKRPTSPSISGS | 20

The binders below were run against ScLsb3 in the same assay as above.
How it was run: as §1

Row | Binder | SPOT peptide array binding signal intensity
48 | RSLRKRPTSPSISGS | 1330

Each binder was assayed against ScLsb4 in the same assay as above.
How it was run: as §1

Row | Binder | SPOT peptide array binding signal intensity
49 | RSLRKRPTSPSISGS | 27.5

The binders below were run against ScMyo3 in the same assay as above.
How it was run: as §1

Row | Binder | SPOT peptide array binding signal intensity
50 | RSLRKRPTSPSISGS | 11

These binders were tested against ScMyo5 in the same assay as above.
How it was run: as §1

Row | Binder | SPOT peptide array binding signal intensity
51 | RSLRKRPTSPSISGS | 3

What follows are binders tested against ScNbp2 in the same assay as above.
How it was run: as §1

Row | Binder | SPOT peptide array binding signal intensity
52 | RSLRKRPTSPSISGS | 1530

These binders were tested against ScPex13 in the same assay as above.
How it was run: as §1

Row | Binder | SPOT peptide array binding signal intensity
53 | RSLRKRPTSPSISGS | 3

The binders below were run against ScRvs167 in the same assay as above.
How it was run: as §1

Row | Binder | SPOT peptide array binding signal intensity
54 | RSLRKRPTSPSISGS | 75.5

These binders were tested against ScSho1 in the same assay as above.
How it was run: as §1

Row | Binder | SPOT peptide array binding signal intensity
55 | RSLRKRPTSPSISGS | 959

The binders below were run against ScSla1-D1-D2 in the same assay as above.
How it was run: as §1

Row | Binder | SPOT peptide array binding signal intensity
56 | RSLRKRPTSPSISGS | 607

The binders below were run against ScSla1-D3 in the same assay as above.
How it was run: as §1

Row | Binder | SPOT peptide array binding signal intensity
57 | RSLRKRPTSPSISGS | 30

The binders below were run against SpAbp1-D1 in the same assay as above.
How it was run: as §1

Row | Binder | SPOT peptide array binding signal intensity
58 | RSLRKRPTSPSISGS | 477

What follows are binders tested against SpBbc1 in the same assay as above.
How it was run: as §1

Row | Binder | SPOT peptide array binding signal intensity
59 | RSLRKRPTSPSISGS | 8

What follows are binders tested against SpBzz1-D1 in the same assay as above.
How it was run: as §1

Row | Binder | SPOT peptide array binding signal intensity
60 | RSLRKRPTSPSISGS | 249
